MazEF act: MazEF (E. coli) toxin RNase activation; activation, % at 20 µM; FAM/BHQ RNA-DNA oligo cleavage fluorescence, 5 h; P0AE70; actives 0.32% (n = 350,000); in the data active means activation above about 50%
Target sequence (P0AE70 whole entry, looked up): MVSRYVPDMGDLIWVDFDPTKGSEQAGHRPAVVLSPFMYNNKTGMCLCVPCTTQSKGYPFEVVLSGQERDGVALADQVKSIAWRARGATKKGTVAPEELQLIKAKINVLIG
Mtb betalactam: beta-lactam sensitization of Mtb H37Rv. M. tuberculosis H37Rv growth with meropenem, percent inhibition. inhibition, % at 25 µM. actives 0.27% (n = 330,000). AID 434955; call rule not given here;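 further: growth measured after seven days incubation then overnight dye step; 0% = bacteria only wells and 100% = bacteria with antibiotic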
CCHFV vOTU inh: blocks the CCHF virus ovarian tumor domain protease. AID 651958. actives 0.55% (n = 370,000). inhibition, % at 11.5 µM. CCHFV vOTU protease, Pep-AMC fluorescence; further: 0% = vehicle wells with enzyme and 100% = no enzyme wells
FBA Mtb inh: inhibitors of M. tuberculosis fructose-bisphosphate aldolase; purified M. tuberculosis FBA, fluorescence read-out; actives 2.3% (n = 360,000); inhibition, % at 1 µM; in the data active means inhibition above about 27%;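 further: 0% = vehicle and 100% = reference inhibitor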
Target sequence (P9WQA3 whole entry, looked up): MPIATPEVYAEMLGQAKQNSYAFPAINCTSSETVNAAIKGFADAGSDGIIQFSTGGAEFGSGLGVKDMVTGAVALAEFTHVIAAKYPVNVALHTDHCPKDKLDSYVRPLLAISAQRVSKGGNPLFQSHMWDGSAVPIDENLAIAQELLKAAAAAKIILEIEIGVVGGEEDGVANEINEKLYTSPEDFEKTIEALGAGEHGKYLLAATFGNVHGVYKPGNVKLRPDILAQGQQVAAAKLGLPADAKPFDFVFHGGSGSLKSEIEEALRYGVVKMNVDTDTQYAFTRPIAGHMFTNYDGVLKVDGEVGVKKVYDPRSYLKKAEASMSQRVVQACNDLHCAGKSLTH
GDH-TPI inh: counter-screen for M. tuberculosis FBA inhibitors: GDH-TPI coupled enzymes | GDH-TPI coupled enzyme counterscreen, NADH absorbance | actives 1.2% (n = 360,000) | inhibition, % at 4.8 µM;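 further: 0% = DMSO wells and 100% = wells lacking the enzyme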
Active calls of the source: *; ? = inconclusive; . = not tested or not shown; + = active, no number. An excerpt weighted towards active compounds, which were near 4% of everything screened. Unless noted, no stated cut-off is given here; in the data, active means inhibition above about 30%; inactive means the rest.

SMILES	MazEF act	Mtb betalactam	CCHFV vOTU inh	FBA Mtb inh	GDH-TPI inh
C=CCc1c(C)nc(C)nc1N/N=C/c1ccccc1	2	0	10	0	29
COc1ccc(CCn2c(=N)c(C(=O)NCCN3CCOCC3)cc3c(=O)n4cccc(C)c4nc32)cc1OC	9	9	1	2	8
C#CCNC(=O)C[C@@H]1C[C@]2(C(=O)OCC)CCC3=C2N(CCC3)C1=O	.	.	-8	.	.
COC(=O)[C@]12C[C@H](CC(=O)NCCCN3CCCC3=O)C(=O)N(Cc3ccco3)C1=C[C@H](C(C)C)O[C@@H]2C1CC1	.	.	0	.	.
CCN(C(C)=O)c1cnc(C=NNC(N)=S)c2ccccc12	6	.	9	2	34*
CSc1ncccc1C(=O)N1CCCC(N2CCN(c3ccccc3C)CC2)C1 (centres undefined)	0	.	10	-1	2
COc1cc2c(cc1OC)-c1cc(OCCN3CCOCC3)nc(=O)n1CC2	4	4	-254	+	32*
CC(CC(=O)N(CCC1=CCCCC1)c1c(N)n(Cc2ccccc2)c(=O)[nH]c1=O)c1ccccc1 (centres undefined)	-10	2	-4	3	5
Cc1cc(=O)oc(C)c1C(=O)NCCCN1CCN(c2ccc(F)cc2)CC1	0	-11	4	-2	40*
C=CCOc1ccc(/C=C2\SC(N)=NC2=O)cc1OC	-9	18	12	1	30
Cc1ccc(Cn2c(=N)c(C(=O)NCC3CCCO3)cc3c(=O)n4ccccc4nc32)cc1 (centres undefined)	21	8	-106	162*	4
CCOC(=O)c1ccc(Nc2c(CC)c(C)nc3ncnn23)cc1	4	-9	14	1	32*
NC(=S)N/N=C/c1ncc(C(F)(F)F)cc1Cl	-215	98	.	2	46*
CC(=O)Oc1cccc(/C=c2\sc3nc(-c4ccco4)nn3c2=O)c1	-24	40	9	-4	-5
Cc1ccc(C(=O)NNC(=O)c2nn(-c3ccc(F)cc3)ccc2=O)cc1	0	-9	-1	-5	33*
C/C=C(/C)C(=O)OC(C)(C)[C@@H]1Cc2c(ccc3ccc(=O)oc23)O1	2	-12	-57	+	8
COc1ccc(C2(c3ccc(OC)cc3)NC(=O)N(CC(=O)Nc3ccc(OC)c(OC)c3)C2=O)cc1	8	9	9	0	0
CCc1ccc(C2=NN(S(C)(=O)=O)C(c3cccs3)C2)cc1 (centres undefined)	283*	3	-1	1	16
Cn1c(=O)c2cc(NC(=O)NCc3ccccc3)ccc2n1Cc1ccc(Cl)cc1	.	.	-120	123*	-7
CN1CC(C(=O)O)Cc2c1ccc1ccccc21 (centres undefined)	-6	2	-70	102*	6
COC[C@@H](O)[C@H]1OCc2cccc(OC)c2[C@@H]1/C=C/c1ccccc1	.	.	3	.	.
O=C(NCCc1c[nH]c2ccccc12)OCc1cn(-c2cccc(C(F)(F)F)c2)nn1	.	.	5	.	.
Cc1c(OCC(=O)N2CCC(C(N)=O)CC2)ccc2c3c(c(=O)oc12)CCC3	5	1	-4	17	18
CCC12CCCN3CCC4(C(=C(C(=O)OC)C1)Nc1ccccc14)C32 (centres undefined)	1	.	13	4	33*
COc1ccccc1NC(=O)c1cc(N)cc(C(=O)Nc2ccccc2OC)c1	1	-3	4	0	7
SMILES	MazEF act	Mtb betalactam	CCHFV vOTU inh	FBA Mtb inh	GDH-TPI inh
COc1ccc(C(=O)Nc2ccc(-c3n[nH]c(=S)o3)cc2)cc1	5	85	4	1	15
CC(=O)N1c2cc(S(=O)(=O)N3CCN(c4ccccc4F)CC3)c(Br)cc2CC1C (centres undefined)	.	.	4	.	.
NS(=O)(=O)c1ccc(N/N=C/c2ccc(C(=O)O)cc2)c([N+](=O)[O-])c1	0	-4	17	-20	67*
CC(C)(C)OC(=O)NCc1cc2c(cc1/C=C/S(=O)(=O)NC1CCCC1)OCO2	.	.	4	.	.
CC1CCN(CCCNC(=O)c2ccc(CS(=O)(=O)Cc3ccc(Cl)cc3)o2)CC1	8	1	12	-1	6
CCOC(=O)N1CCN(S(=O)(=O)c2ccc(C(=O)Nc3sc4c(c3C(=O)OC)CCN(C)C4)cc2)CC1	295*	55	-4	0	6
Cn1ccc2c(-c3ccc(C(N)=O)cc3)cc3c(c21)C1CCC3O1 (centres undefined)	.	.	11	7	.
Cc1nc2ccc(NC(=O)N3CCOCC3)cc2s1	0	15	24	0	-5
CN(C)c1ccc(/C=[N+](\[O-])C2SC(=S)N(C)C2(C)C)cc1 (centres undefined)	2	-2	7	-3	34*
CC(=O)Nc1ccc(NC(=O)Nc2ccccc2)cc1	2	2	-8	0	-5
COCCNC(=O)C(=O)NCC1OCCN1S(=O)(=O)c1cc(F)ccc1F (centres undefined)	-2	-4	7	-3	-7
COc1ccc(/C=C2\SC(=S)N(CCC(=O)N3CCCCC3CCO)C2=O)cc1 (centres undefined)	-3	27	-7	-4	2
C(=N\n1cnnc1)/c1cccn1-c1ccccc1	7	-5	-5	-4	32*
N=c1c(C(=O)NCC2CCCO2)cc2c(=O)n3ccccc3nc2n1Cc1ccccc1Cl (centres undefined)	11	-6	-146	166*	6
Cn1c(=O)n(C)c2cc(/C=N/NC(=S)NCc3ccccc3)ccc21	12	0	0	1	34*
CCCCOCCCNC(=O)C[C@H]1C(=O)N(Cc2ccc(OC)cc2)C2=CCCC[C@@]21C(=O)OCC	.	.	7	.	.
CCN(CC)CCN(Cc1cc2cc3c(cc2[nH]c1=O)OCCO3)C(=O)NC1CCCCC1	3	-8	-14	14	8
COc1ccc(C(CC(=O)c2ccc(O)cc2)S(=O)(=O)c2ccc(C)cc2)cc1 (centres undefined)	-3	15	15	-1	34*
O=S(=O)(Nc1ccc(S(=O)(=O)Nc2ncccn2)cc1)c1ccccc1	3	-1	-13	2	-9
COc1ccccc1CNC(=O)COc1cc2c(c3oc(=O)cc(C)c13)CCC(C)(C)O2	0	-6	-88	189*	6
COc1cc(C)nc(Nc2nc(C)c(C(C)=O)s2)n1	4	11	15	-3	35*
CN1OC[C@@H]2CN(C(=O)C(C)(C)C)[C@H](c3cccc(Br)c3)C[C@@H]21	53*	.	-4	0	-2
CCCCCCCCN1C(=O)[C@@H](CC(=O)NCc2ccc(OC)c(OC)c2)C[C@@]2(C(=O)OC)C1=C[C@H](COCc1ccccc1)O[C@@H]2C	.	.	9	.	.
c1cncc(-c2nc3ccccc3o2)c1	-8	-7	-3	10	4
COc1ccc(OC)c(-n2c(O)c(C=Nc3c(C)n(C)n(-c4ccccc4)c3=O)c(=O)[nH]c2=S)c1	-6	2	-6	-1	32*
N#Cc1nc(-c2cccs2)oc1NCCN1CCOCC1	5	-9	-61	195*	32*
CCCOc1ccc(/C=c2\sc3nc(-c4ccco4)nn3c2=O)cc1OCC	218*	97	1	0	12
CC(=O)c1ccc(NC(=O)C(C)Sc2nnc(-c3ccncc3)n2C2CC2)cc1 (centres undefined)	15	-4	-8	-1	3
C/C(=N\NC(=O)c1ccc(NS(=O)(=O)c2cccs2)cc1)c1ccccc1	-5	3	7	2	16

Source: PubChem
